Only some compounds are listed: those with a hit (about 2.4% of all), similar ones and a draw of the others.
D2 PAM-1 = D2 dopamine receptor (human) potentiation; 340,000 compounds, 0.34% hits; potentiation, % at 10 µM; HEK293 T-REx D2, calcium flux, EC20 dopamine potentiation; P14416;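 active means potentiation over 3 SD above the plate norm, cut at about 30% in these data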
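Potentiation of an EC20 dopamine calcium response measured kinetically over 180 s, after a preceding 180 s compound-only read flagging agonists. Cells: inducible Hek293 Trex D2 line, 4000/well, cultured overnight at 30 C before dye loading.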
D2 ag-1 = agonists of human D2 dopamine receptor (beta-arrestin); activation, % (test concentration not listed); DiscoveRx PathHunter D2 beta-arrestin, luminescence, 90 min; 100% = 57 uM dopamine signal; P14416; AID 624465; 360,000 compounds, 0.084% hits; in the data active means activation above about 40%; inconclusive means between about 15% and that limit
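DiscoveRx PathHunter D2 beta-arrestin cells (2,100/well) attached overnight, then compound-stimulated 90 min at 37 C in HBSS/10 mM HEPES/0.1% Tween-20 buffer; beta-galactosidase complementation read by luminescence after 1 h at ambient temperature. Dopamine 57 uM final (EC100) as control.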
D2 antag = antagonizes the human D2 dopamine receptor | 340,000 compounds, 2% hits | inhibition, % at 10 µM | HEK293 TREx D2 cells, calcium flux, dopamine EC80 | P14416; in the data active means inhibition above about 30%; inactive means below that, where a call was filed
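Cells plated overnight at 30 C with tetracycline; no-wash calcium dye, 30–90 min RT; 10 s baseline; compound pinned; 180 s read; EC80 dopamine added; another 180 s read.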
D2 PAM-2 = positive allosteric modulators of human D2 dopamine receptor. P14416. AID 624464. potentiation, % (no concentration beside the values). DiscoveRx D2 beta-arrestin cells, luminescence, 90 min; 100% = 57 uM dopamine signal. 360,000 compounds, 0.23% hits; in the data active means potentiation above about 50%; inconclusive means mostly about 30% to 49%
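D2 cells co-treated with compound plus 50 nM dopamine (EC20) for 90 min at 37 deg C to detect potentiation. Beta-arrestin recruitment was read as enzyme-fragment luminescence after 1 h at ambient temperature. Full response was set by 57 uM dopamine.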
D2 ag-2 = D2 dopamine receptor (human) agonism; HEK293 T-REx D2 cells, calcium flux agonist mode; P14416; activation, % at 2 µM; 340,000 compounds, 0.53% hits; AID 485358;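 active means activation over 3 SD above normal in the single-dose calcium agonist read, cut at about 30% in these data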
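Tetracycline-induced HEK293 T-REx cells with force-coupled D2 receptor, plated overnight at 30 C, loaded with no-wash calcium dye. After a 10 s baseline, compound was pin-added and calcium flux read kinetically for 180 s; calcium rises flagged agonists.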
D3 ag = D3 receptor agonism confirmed, beta-arrestin readout; shares compounds with D2 ag-2; AID 720506; 2,300 compounds, 4% hits; Potency, µM (titrated, usually from 76.9 µM), most hits filed as activators; DiscoveRx D3 beta-arrestin cells, luminescence, 90 min; further: nearly all actives have a fitted effect of over 70% in size
Target sequence (P35462 whole entry, looked up): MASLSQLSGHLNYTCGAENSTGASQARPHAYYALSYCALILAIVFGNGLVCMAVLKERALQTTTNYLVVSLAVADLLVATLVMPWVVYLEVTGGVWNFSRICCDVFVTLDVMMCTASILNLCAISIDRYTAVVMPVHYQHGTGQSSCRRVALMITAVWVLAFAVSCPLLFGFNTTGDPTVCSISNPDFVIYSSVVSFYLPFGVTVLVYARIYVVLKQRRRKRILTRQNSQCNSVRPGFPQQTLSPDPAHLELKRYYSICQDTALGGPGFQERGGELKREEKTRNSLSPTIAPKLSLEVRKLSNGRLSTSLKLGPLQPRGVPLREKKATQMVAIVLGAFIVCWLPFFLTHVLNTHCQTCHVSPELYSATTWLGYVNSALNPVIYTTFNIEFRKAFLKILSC
D2 ag-3 = activates human D2 dopamine receptor in D3 counterscreen | 2,300 compounds, 5.9% hits | Potency, µM (series often up to 76.9 µM), actives largely listed as activators | shares compounds with D2 ag-2 | AID 720507 | DiscoveRx PathHunter D2 beta-arrestin, luminescence, 90 min; response scale: percent relative to full dopamine signal; further: nearly all actives have a fitted effect of over 70% in size
A number is an active result; i = inactive; ? = inconclusive; nt = no result shown. Unless noted, the call rests on the fitted dose curve; in most records, active means well fitted activation curve with a large enough effect; inconclusive means small, poorly fitted or top-dose-only effect; inactive means flat fitted curve, though single readings scatter.

SMILES	D2 PAM-1	D2 ag-1	D2 antag	D2 PAM-2	D2 ag-2	D3 ag	D2 ag-3
CN1CCN(CC(C)(C)NS(=O)(=O)c2ccc(Cl)cc2)CC1	i	i	i	i	i	nt	nt
COc1ccccc1NS(=O)(=O)c1ccc(C(=O)N2CCCC(C(F)(F)F)C2)cc1 (stereo not given)	i	i	i	i	i	i	i
COc1ccc(Cl)cc1NC(=O)Cn1cnc2sc(C)c(S(=O)(=O)N3CCN(c4ccccc4OC)CC3)c2c1=O	i	nt	nt	nt	i	nt	nt
CCc1ccc(-c2nc(CN3CCCC(C(=O)N4CCN(c5cc(Cl)ccc5C)CC4)C3)c(C)o2)cc1 (stereo not given)	i	nt	nt	nt	i	nt	nt
O=C(COC(=O)C1CCN(S(=O)(=O)c2ccccc2)CC1)NCCc1ccccc1	i	i	i	i	i	i	i
CCC(C)Nc1ccc(NC(C)CC)cc1 (stereo not given)	i	i	i	i	i	i	i
CCOc1ccccc1-n1nnnc1SCC(=O)NC(=O)Cc1ccccc1	i	i	i	i	i	i	i
CCOC(=O)c1ccc(NS(=O)(=O)c2ccc3c(c2)OCCO3)cc1	i	nt	nt	nt	i	nt	nt
Cc1cc(N/N=C/c2ccccc2[N+](=O)[O-])nc(-n2nc(C)cc2C)n1	i	i	i	i	34	i	i
CCN(CC(=O)Nc1c(F)cccc1F)C(=O)Cc1sc(C)nc1-c1ccc(F)cc1	i	i	i	i	i	nt	nt
CC(=O)Nc1ccc(OCC(O)CN2CCN(c3ccc(Cl)cc3)CC2)cc1 (stereo not given)	i	i	40.2	i	i	i	i
Cc1ccc(S(=O)(=O)N(C)C)cc1NC(=S)NC(=O)C12CC3CC(CC(C3)C1)C2	i	i	i	i	i	nt	nt
CCC(=O)N1CCc2cc(S(=O)(=O)CCC(=O)Nc3ccc(C)cn3)ccc21	i	i	64.4	i	56.6	i	i
CCCCN(C)C(=O)c1ccc2c(c1)N(Cc1cccc(Cl)c1)C(=O)c1ccccc1S2=O (stereo not given)	i	nt	nt	nt	i	nt	nt
CCc1ccc(NC(=O)Cn2c(=O)n(Cc3nc(C)no3)c(=O)c3cc4c(cc32)OCO4)cc1	i	nt	nt	nt	i	nt	nt
O=C(Nn1cnnc1)c1ccncc1	i	i	i	i	i	i	i
Cc1c(C(=O)N2CCN(Cc3ccc4c(c3)OCO4)CC2)sc2ncnc(N3CCN(c4ccccc4F)CC3)c12	nt	?	nt	i	nt	i	?
Cc1ccc(SCC(=O)Nc2cccc(C(=O)NC(C)(C)C)c2)cc1	i	i	i	i	i	nt	nt
COc1cc(Br)cc(CN2CCN(c3ncccn3)CC2)c1O	i	52	74	81	76	?	7.9µM
CC(C)(C)c1cc(CCC(=O)NNC(=S)NC(=O)c2ccccc2)cc(C(C)(C)C)c1O	nt	i	nt	i	nt	i	i
Cc1cc(-c2cccs2)c2c(N)c(C(=O)c3ccc4c(c3)OCO4)sc2n1	i	i	i	i	40.7	i	i
CN(C)c1ccc(NC(=O)CCN2CCN(c3ccccn3)CC2)cc1	i	?	85	?	80	?	0.25µM
N#Cc1c(-c2ccco2)nc(SCc2ccc(F)cc2)[nH]c1=O	i	i	i	i	i	nt	nt
Cc1cc(-c2ccc(C)c(S(=O)(=O)Nc3ccccn3)c2)on1	i	nt	nt	nt	i	nt	nt
O=C(CN1C(=O)NC2(CCCCCC2)C1=O)N1CCN(c2ccc(F)cc2)CC1	i	i	i	i	i	nt	nt
SMILES	D2 PAM-1	D2 ag-1	D2 antag	D2 PAM-2	D2 ag-2	D3 ag	D2 ag-3
OC(COc1ccc(Br)cc1)CN1CCN(c2ccccc2)CC1 (stereo not given)	i	i	81	i	61	?	?
O=C1c2ccccc2C(=O)N1Cc1ccco1	i	i	i	i	i	nt	nt
COCCCN1CC23C=CC(O2)C(C(=O)O)C3C1=O (stereo not given)	i	i	i	i	i	nt	nt
COc1ccccc1Nc1nc(N)nc(CN2CCN(c3ccccc3)CC2)n1	i	i	44	i	52	i	i
c1ccc(CNCC2COc3ccccc3O2)cc1 (stereo not given)	i	i	62	i	64	i	i
CC(=O)Nc1cccc(C(=O)/C=C/c2ccc(/C=C/C(=O)c3cccc(NC(C)=O)c3)cc2)c1	i	nt	i	nt	i	nt	nt
Cc1cccc(NC(=O)c2nc[nH]c2C(=O)NCc2ccccc2)c1	i	i	i	i	i	i	i
CCOc1cccc(-c2c(C(=O)N/N=C/c3ccsc3)nnn2-c2nonc2N)c1	i	i	i	i	i	i	i
Cn1cc[nH]c1=S	i	i	i	i	i	i	i
Cc1nn(-c2ccc(Cl)cc2)c(N)c1C(O)(CSc1nccn1C)C(F)(F)F (stereo not given)	i	i	i	i	i	nt	nt
Cc1cc(NC(=O)COc2coc(CN3CCN(c4ccccc4)CC3)cc2=O)no1	nt	i	nt	i	nt	i	i
Fc1cc(F)cc(Nc2nc(Cl)nc(NC3CCCC3)n2)c1	i	nt	i	nt	i	i	i
c1ccc(CCCNCC2COc3ccccc3O2)cc1 (stereo not given)	i	i	86	i	48	?	i
N/C(Cc1cccc2ccccc12)=N\OC(=O)c1cccs1	i	i	i	i	i	nt	nt
O[C@@H]1CN(Cc2ccc(-n3cccn3)cc2)CC[C@H]1N1CCN(c2ccccc2F)CC1	i	i	38.5	i	65.0	i	?
COc1cccc(CNC(=O)CN(c2ccc(C(C)C)cc2)S(=O)(=O)c2c(C)n[nH]c2C)c1	i	nt	nt	nt	i	nt	nt
Cc1ccc(CN2CCSc3ccc(C(=O)N4CCN(c5cccc(C)c5C)CC4)cc32)cc1	i	nt	nt	nt	i	nt	nt
CC(NC(=O)c1ccc2c(c1)OCO2)C(c1cccs1)N1CCOCC1 (stereo not given)	i	i	i	i	i	nt	nt
O=C(NCCc1ccc(Cl)cc1)c1ccc(CS(=O)(=O)c2ccc(Cl)cc2)o1	i	nt	nt	nt	nt	nt	nt
COC(CNC(=O)Cn1nc(Cc2ccncc2)c2ccccc2c1=O)OC	i	i	i	i	i	i	i
CC1CCCN(C(=O)c2ccc3c(c2)OCO3)C1 (stereo not given)	i	i	i	i	i	nt	nt
CC1=CC(C)C(/C=N/N=C(N)N)C(C)C1 (stereo not given)	i	i	i	i	i	i	i
Nc1nc(CN2CCN(c3ccccn3)CC2)nc(Nc2ccc(F)cc2)n1	i	?	73	i	74	i	?
COc1ccc(/C=c2\s/c(=C/C(=O)c3ccc(C)cc3)[nH]c2=O)cc1OC	i	i	i	i	i	i	i
Cc1cc(NC(=O)c2ccccc2F)on1	i	i	i	i	67.8	i	i
Cc1oc(-c2cccs2)nc1CN1CC[C@@](O)(c2ccccc2)[C@H]2CCCC[C@@H]21	i	i	i	i	i	nt	nt
O=C(Nc1cccc(Cl)c1)c1nc[nH]c1C(=O)NCc1ccccc1	i	i	i	i	i	i	i
